The values below come from the supplement of paper PMC11732987, “Enantioselective OTUD7B fragment discovery through chemoproteomics screening and high-throughput optimisation” (Communications Chemistry, 2025).

What all share (assay): log2 ratio of Biotin-Ahx-Ub-VS probe labelling (fragment/DMSO); higher = less target engagement (more negative = stronger competition), active = hit call of the paper (q ≤ 0.05, log2 ratio ≤ -1)
Holding throughout (details): compound concentration: 200 uM; treatment time: 3 h

For experiment [1], the target named is T1, ALG13 (UniProt Q9NP73).
T1 sequence (whole entry): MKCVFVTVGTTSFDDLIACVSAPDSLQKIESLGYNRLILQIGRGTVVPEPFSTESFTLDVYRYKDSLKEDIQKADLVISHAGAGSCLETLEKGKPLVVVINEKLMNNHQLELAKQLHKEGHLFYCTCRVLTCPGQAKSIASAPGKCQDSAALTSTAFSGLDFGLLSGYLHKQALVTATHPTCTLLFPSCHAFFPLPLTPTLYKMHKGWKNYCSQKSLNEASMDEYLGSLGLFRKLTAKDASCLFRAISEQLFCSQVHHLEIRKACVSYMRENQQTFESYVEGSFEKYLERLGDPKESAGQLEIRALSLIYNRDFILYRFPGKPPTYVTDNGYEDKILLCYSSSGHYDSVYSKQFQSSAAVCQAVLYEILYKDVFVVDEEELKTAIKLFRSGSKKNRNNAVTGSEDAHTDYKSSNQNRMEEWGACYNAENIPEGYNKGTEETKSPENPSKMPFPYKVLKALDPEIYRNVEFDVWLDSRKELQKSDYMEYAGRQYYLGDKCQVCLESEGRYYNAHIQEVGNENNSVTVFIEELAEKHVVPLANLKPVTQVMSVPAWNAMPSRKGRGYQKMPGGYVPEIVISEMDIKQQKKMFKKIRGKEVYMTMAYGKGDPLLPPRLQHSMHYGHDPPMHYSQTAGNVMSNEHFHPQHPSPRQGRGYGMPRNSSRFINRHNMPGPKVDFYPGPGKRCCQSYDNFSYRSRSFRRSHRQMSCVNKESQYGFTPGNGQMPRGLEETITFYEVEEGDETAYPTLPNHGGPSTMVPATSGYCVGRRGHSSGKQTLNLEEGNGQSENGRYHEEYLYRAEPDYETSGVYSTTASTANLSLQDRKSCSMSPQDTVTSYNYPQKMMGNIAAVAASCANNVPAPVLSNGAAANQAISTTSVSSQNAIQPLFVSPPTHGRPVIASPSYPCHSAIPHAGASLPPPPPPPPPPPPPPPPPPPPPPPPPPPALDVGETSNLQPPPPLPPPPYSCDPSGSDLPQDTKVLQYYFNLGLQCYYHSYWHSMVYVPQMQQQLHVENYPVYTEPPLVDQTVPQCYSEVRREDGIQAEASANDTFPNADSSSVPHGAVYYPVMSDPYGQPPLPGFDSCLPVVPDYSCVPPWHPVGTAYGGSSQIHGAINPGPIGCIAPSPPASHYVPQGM
Summed up: (§1)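 Labelled DUBs were enriched with NeutrAvidin, digested with LysC and trypsin, and run by diaPASEF LC-MS/MS. The labelling used Biotin-Ahx-Ub-VS at 0.5 µM final for 1 h on HEK293T lysate (495 µg per sample) previously treated in triplicate with fragment at 200 µM or vehicle for 3 h. Values are average log2 fragment/vehicle ratios by unpaired t-test on global-median-normalised Spectronaut quantities of proteins with ≥2 unique peptides.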

The target of experiment [2] is ATXN3 (UniProt P54252). Summed up:
as §1

The target of experiment [3] is T2, BAP1 (UniProt Q92560).
T2 sequence (whole entry): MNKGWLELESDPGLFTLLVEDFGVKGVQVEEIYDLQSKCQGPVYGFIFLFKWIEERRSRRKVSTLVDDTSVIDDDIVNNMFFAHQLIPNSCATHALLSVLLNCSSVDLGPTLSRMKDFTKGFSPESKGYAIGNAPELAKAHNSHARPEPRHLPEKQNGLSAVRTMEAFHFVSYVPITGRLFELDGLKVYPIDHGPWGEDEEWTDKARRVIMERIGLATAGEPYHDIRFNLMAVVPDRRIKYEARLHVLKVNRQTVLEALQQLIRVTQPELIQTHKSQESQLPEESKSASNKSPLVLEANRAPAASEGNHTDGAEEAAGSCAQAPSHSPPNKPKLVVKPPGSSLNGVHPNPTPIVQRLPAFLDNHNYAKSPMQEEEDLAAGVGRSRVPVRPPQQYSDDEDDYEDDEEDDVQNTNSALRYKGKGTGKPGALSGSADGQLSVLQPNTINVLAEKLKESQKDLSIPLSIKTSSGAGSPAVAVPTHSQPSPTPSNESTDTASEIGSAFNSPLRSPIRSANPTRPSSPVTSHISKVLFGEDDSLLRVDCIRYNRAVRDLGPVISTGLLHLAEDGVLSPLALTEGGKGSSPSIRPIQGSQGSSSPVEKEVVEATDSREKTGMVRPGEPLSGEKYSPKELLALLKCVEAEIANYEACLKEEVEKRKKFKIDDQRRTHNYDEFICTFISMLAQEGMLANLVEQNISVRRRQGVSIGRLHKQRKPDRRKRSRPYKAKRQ
The gist of the method:
as §1

The target in experiment [4] is EIF3F (UniProt O00303). Summed up: as §1
Sequence of EIF3F (O00303 whole entry): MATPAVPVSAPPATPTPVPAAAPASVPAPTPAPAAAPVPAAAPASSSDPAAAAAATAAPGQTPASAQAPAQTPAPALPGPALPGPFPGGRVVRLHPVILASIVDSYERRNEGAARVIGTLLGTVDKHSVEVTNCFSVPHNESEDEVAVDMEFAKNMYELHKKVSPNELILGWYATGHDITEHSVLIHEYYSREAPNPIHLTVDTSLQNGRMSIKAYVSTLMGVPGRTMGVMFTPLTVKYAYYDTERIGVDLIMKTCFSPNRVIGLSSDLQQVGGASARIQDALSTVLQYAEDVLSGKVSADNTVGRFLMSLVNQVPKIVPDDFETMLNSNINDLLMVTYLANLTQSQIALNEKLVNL
The target of experiment [5] is EIF3H (UniProt O15372). Summed up: as §1
Sequence of EIF3H (O15372 whole entry): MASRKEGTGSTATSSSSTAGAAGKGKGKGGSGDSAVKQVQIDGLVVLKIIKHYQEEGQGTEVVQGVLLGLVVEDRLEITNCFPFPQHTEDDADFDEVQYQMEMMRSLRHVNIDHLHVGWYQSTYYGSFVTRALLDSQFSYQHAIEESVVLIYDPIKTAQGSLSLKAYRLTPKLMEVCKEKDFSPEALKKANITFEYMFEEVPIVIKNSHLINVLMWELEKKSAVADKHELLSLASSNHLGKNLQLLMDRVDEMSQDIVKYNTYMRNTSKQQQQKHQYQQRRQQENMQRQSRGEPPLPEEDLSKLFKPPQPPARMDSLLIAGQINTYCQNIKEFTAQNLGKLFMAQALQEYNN
Experiment [6] concerns the target T3, FAM105A (UniProt Q9NUU6).
T3 sequence (whole entry): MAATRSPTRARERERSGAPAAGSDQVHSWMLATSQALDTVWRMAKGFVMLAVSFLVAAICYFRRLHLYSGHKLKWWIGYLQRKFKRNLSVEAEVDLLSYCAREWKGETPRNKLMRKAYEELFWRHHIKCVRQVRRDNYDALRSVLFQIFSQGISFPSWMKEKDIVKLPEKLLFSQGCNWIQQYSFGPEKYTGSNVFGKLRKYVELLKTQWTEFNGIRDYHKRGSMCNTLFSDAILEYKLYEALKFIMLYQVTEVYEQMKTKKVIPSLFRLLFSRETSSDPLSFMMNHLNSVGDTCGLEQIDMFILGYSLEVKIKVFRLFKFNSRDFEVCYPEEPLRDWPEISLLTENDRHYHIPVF
Summed up:
as §1

The target of experiment [7] is OTUB1 (UniProt Q96FW1). The gist of the method:
as §1

Experiment [8] concerns the target T4, OTUD4 (UniProt Q01804).
T4 sequence (whole entry): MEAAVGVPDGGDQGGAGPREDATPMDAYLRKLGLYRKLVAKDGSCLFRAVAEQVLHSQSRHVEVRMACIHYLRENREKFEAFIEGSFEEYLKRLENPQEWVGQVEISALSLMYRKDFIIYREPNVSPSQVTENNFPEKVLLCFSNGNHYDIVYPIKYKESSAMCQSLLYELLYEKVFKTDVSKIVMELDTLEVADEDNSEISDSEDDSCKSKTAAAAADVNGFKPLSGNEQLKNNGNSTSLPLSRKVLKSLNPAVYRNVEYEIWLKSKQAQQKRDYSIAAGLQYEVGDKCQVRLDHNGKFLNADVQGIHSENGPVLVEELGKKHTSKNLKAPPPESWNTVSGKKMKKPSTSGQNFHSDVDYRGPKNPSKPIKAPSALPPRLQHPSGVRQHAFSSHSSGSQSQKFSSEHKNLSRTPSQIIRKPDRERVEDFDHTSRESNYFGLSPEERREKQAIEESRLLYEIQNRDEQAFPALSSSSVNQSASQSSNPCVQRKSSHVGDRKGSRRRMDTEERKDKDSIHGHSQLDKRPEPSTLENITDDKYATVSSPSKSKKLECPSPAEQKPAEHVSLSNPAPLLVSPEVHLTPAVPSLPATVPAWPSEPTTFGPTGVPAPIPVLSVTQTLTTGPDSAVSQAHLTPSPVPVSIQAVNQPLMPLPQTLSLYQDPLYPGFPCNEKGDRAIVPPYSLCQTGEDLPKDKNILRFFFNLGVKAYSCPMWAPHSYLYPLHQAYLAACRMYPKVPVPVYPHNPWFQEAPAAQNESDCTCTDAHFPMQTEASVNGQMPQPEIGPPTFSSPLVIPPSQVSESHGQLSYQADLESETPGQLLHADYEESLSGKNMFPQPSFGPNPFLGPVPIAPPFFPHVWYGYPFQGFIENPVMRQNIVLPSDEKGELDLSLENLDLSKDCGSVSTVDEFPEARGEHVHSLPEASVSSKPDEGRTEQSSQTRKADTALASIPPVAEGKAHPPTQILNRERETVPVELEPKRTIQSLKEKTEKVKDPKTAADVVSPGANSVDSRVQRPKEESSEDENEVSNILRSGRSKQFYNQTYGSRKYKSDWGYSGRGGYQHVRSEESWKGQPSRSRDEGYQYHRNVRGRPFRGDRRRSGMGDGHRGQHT
Summed up: as §1

Experiment [9] has as its target T5, OTUD5 (UniProt Q96G74).
T5 sequence (whole entry): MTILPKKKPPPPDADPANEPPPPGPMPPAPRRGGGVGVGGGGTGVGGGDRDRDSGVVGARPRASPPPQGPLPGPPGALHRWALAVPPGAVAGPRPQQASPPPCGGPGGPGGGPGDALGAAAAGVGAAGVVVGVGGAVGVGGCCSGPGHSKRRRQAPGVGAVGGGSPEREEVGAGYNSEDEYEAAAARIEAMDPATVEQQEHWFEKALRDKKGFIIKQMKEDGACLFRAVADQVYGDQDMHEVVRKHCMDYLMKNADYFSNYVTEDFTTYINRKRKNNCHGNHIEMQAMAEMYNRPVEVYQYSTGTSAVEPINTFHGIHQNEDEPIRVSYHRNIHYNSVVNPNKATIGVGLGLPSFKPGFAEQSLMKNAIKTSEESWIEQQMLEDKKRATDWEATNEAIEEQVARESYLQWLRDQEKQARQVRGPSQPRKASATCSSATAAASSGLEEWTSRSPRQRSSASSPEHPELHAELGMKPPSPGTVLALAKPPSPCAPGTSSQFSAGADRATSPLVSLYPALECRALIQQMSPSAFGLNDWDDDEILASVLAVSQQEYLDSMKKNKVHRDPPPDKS
The gist of the method:
as §1

SMILES strings stand for the structures. A number with no mark means an inactive call.

Sequence of OTUB1 (Q96FW1 whole entry): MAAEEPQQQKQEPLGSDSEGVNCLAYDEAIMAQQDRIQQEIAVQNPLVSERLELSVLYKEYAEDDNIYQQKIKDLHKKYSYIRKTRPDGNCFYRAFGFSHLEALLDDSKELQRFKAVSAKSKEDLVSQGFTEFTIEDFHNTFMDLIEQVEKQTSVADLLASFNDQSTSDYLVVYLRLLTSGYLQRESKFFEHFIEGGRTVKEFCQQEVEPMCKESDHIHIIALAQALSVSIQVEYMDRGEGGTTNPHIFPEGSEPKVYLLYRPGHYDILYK
Sequence of ATXN3 (P54252 whole entry): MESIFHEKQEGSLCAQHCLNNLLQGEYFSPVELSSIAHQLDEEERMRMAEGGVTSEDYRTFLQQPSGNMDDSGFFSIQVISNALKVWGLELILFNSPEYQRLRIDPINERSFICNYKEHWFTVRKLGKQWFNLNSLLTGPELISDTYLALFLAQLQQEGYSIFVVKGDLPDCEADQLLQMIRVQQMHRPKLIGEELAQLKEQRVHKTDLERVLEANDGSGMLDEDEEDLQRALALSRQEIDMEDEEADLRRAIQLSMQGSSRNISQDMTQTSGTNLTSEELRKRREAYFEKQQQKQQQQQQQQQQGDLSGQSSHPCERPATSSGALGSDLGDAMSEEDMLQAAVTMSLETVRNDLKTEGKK

Regarding `Cc1ccc(N2CCC(NC(=O)CCl)C2=O)cc1` (configuration not stated), the “log2 ratio of Biotin-Ahx-Ub-VS probe labelling” value (shortened to “log2 ratio”) was -0.511 in experiment [1]; -0.0941 in experiment [2]; -2.46 (active) in experiment [3]; 0.043 in experiment [4]; -0.278 in [5]; 0.0934 in [6]. Also, the “log2 ratio” value in [7] is 0.0513; in [8] it was 0.0319; in [9] it was 0.0904.
Consider `Cc1ccccc1CN(C)C(=O)CCl`, for which the “log2 ratio” value in experiment [1] is -0.539; in [2], -1.13 (active); in [3], -2.27 (active); in [4], -0.115; in [5] it was 0.207; in experiment [6], -0.463. The results for the “log2 ratio” value in experiment [7], in [8] and in experiment [9] were -0.437, -0.914 and -1.15 (active), respectively.
As for `NS(=O)(=O)c1ccc(Cl)c(NC(=O)CCl)c1`, the “log2 ratio” value in [1] was -0.591; in [2], -0.697; in experiment [3] it was -4.06 (active); in [4], -0.117; in experiment [5], 0.198; in experiment [6] it was 0.226. Further, the “log2 ratio” value in experiment [7] is -0.37; in experiment [8], -2.55 (active); in experiment [9] it was -1.72 (active).
As for `CCCn1nccc1NC(=O)CCl`, the “log2 ratio” value in experiment [1] is 0.12; in experiment [2], -0.199; in experiment [3], -3.06 (active); in experiment [4] it was -0.613; in [5], 0.123; in experiment [6], 0.145. Also, the “log2 ratio” value in [7] was -0.396; in experiment [8], 0.00925; in experiment [9] it was -0.138.
Consider `CC(NC(=O)CCl)c1csc(-c2ccccc2)n1.Cl` (configuration not stated), for which the “log2 ratio” value was 0.0117 in experiment [1]; -0.556 in experiment [2]; -3.84 (active) in experiment [3]; -0.0347 in [4]; -0.03 in experiment [5]; 0.268 in [6]. Moreover, the “log2 ratio” value in [7] was -0.0384; in experiment [8], -1.31 (active); in [9] it was -0.527.
`Cl.Cn1nccc1C(NC(=O)CCl)c1ccccc1` (configuration not stated): the “log2 ratio” value was -0.0316 in experiment [1]; -0.49 in experiment [2]; -4.27 (active) in experiment [3]; -0.145 in [4]; 0.106 in experiment [5]; 0.0639 in experiment [6]. Moreover, the results for the “log2 ratio” value in [7], in experiment [8] and in experiment [9] were -0.173, -0.894 and -0.379, respectively.
Regarding `Cc1noc(C)c1CNC(=O)CCl`, the “log2 ratio” value in experiment [1] is -0.968; in experiment [2], -0.884; in experiment [3] it was -2.03 (active); in [4] it was -0.561; in experiment [5], 0.0244; in [6], 0.341. Besides, the “log2 ratio” value in experiment [7] was -0.618; in experiment [8] it was -0.737; in experiment [9] it was -0.764.
For `O=C(CCl)N1CCC(C(=O)N2CCCCCC2)CC1`, the “log2 ratio” value in experiment [1] was 0.205; in experiment [2], -0.407; in experiment [3], -0.398; in experiment [4], -0.0762; in experiment [5], 0.0816; in [6] it was -0.0217. Also, the “log2 ratio” value was 0.0563 in experiment [7], -0.035 in experiment [8] and -0.328 in experiment [9].
